Shown is part of a subset that was picked to be rich in hits.
Dicer processing – blocks human Dicer maturation of pre-miR-21; cat-ELCCA pre-miR-21 Dicer processing, chemiluminescence; stronger effect = higher value; z-score at 25 µM; 47,000 tested, 6% active; in the data active = z-score above about 3, passing the limit was not always enough;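 note: higher signal means more uncleaved substrate so more Dicer inhibition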
Target sequence (Q9UPY3 whole entry, looked up): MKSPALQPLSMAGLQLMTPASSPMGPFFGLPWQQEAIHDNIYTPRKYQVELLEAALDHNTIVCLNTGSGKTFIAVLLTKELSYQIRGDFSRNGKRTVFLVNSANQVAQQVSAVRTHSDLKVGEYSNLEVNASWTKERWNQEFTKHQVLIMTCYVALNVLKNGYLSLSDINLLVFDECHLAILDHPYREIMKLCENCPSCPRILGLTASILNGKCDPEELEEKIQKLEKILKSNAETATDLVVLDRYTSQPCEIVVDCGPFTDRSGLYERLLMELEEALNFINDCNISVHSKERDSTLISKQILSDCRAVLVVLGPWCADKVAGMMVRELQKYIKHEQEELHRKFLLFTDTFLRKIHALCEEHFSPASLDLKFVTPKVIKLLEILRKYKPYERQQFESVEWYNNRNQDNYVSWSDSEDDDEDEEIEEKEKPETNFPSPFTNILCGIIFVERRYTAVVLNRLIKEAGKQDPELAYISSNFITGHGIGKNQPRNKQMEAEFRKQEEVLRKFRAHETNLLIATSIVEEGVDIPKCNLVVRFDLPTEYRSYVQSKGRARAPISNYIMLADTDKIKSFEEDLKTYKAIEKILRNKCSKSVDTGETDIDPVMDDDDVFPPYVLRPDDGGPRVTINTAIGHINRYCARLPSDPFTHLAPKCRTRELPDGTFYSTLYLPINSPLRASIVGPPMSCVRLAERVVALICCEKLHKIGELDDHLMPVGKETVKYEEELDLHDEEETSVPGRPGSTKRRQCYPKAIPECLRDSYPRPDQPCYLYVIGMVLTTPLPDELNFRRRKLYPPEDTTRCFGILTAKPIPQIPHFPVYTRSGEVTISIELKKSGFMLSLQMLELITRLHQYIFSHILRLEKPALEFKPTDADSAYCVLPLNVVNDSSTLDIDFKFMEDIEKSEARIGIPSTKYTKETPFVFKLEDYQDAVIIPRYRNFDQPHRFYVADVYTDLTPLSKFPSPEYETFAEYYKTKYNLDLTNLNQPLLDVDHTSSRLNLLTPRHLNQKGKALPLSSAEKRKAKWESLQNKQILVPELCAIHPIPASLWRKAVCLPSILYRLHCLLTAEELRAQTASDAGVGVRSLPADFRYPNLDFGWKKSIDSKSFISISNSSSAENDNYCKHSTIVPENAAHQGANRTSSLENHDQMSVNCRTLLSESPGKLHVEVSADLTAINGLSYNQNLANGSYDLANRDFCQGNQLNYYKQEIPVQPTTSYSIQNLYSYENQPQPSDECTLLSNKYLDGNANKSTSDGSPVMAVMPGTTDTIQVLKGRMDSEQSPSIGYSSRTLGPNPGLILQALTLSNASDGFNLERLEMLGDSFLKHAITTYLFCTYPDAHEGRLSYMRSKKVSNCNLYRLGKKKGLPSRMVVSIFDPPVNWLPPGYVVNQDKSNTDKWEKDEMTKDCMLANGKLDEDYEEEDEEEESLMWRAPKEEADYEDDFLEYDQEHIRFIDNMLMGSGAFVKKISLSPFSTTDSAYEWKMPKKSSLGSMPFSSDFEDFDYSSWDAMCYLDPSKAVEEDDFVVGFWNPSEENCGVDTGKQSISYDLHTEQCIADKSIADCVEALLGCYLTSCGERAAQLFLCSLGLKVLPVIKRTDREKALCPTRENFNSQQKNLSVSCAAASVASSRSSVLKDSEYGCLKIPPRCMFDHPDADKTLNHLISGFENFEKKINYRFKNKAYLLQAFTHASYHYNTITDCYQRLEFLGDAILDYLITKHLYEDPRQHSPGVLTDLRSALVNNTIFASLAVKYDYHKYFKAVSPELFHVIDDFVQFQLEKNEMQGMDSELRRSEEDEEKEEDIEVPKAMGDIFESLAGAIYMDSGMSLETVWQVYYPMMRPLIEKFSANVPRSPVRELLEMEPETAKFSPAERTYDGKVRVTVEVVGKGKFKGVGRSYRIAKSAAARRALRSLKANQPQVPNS
Large screens that a line does not name were inactive.

COC(=O)C1=C(C)N(c2cc(C)cc(C)c2)C(=O)C1	Dicer processing 3.6
O=C(Cn1c(=O)oc2ccccc21)Nc1nnc(SCC(=O)N2CCCCC2)s1	none
CCCCN1C(=O)C(O)(CC(=O)c2ccc(OCC)cc2)c2cc(Br)ccc21 (configuration not stated)	none
CSc1nc2c(Cl)cccc2c2c1c(=O)[nH]n2C	Dicer processing 3.57
CN=C(C)/C(C(=O)OC)=C(/O)c1snnc1C	none
Cc1cc(C)c2c(n1)sc1c(=O)sc(NC(=O)c3ccc(C(F)(F)F)nc3C)nc12	none
Cc1cc(N2CCOCC2)nc(N2CCOCC2)n1	none
CCc1ccc(C2c3c(oc4ccc(F)cc4c3=O)C(=O)N2c2nc(C)c(C)s2)cc1 (configuration not stated)	none
CCCCNC1=CC(=O)CC(C)(C)C1	none
CC(C)NC(=O)n1nccc1-c1ccc([N+](=O)[O-])cc1Cl	none
Nc1ccccc1CC(c1c[nH]c2ccccc12)c1c[nH]c2ccccc12	Dicer processing 4.8
Cc1cc(C)c2cc(C(=O)NCCc3ccccc3)[nH]c2c1	none
COc1ccc(OC)c2c(C)cc(N3CCCC3)nc12	none
CCOc1ccc2nc(C)cc(Nc3ccc(N(C)C)cc3)c2c1	Dicer processing 4.53
O=C(O)/C=C/C(=O)NCCCCCCNC(=O)/C=C/C(=O)O	none
CCOC(=O)C1=C(C)NC(SC)=NC1c1cccs1 (configuration not stated)	none
CCOC(=O)CSc1nc(C2CC2)cc(-c2ccccc2)c1C#N	Dicer processing 3.7
O=C(/C=C(/CC(=O)c1ccc([N+](=O)[O-])cc1)c1ccccc1)c1ccccc1	none
COc1ccc(CN2CCN(Cc3cc(Br)ccc3O)CC2)cc1OC	none
C=CCOc1cccc(C(Nc2cccc(C)n2)c2ccc3cccnc3c2O)c1 (configuration not stated)	none
CCOc1cc(C2c3c(oc4ccc(C)cc4c3=O)C(=O)N2Cc2ccc(OC)cc2)ccc1O (configuration not stated)	Dicer processing 3.1
COc1ccc(C2/C(=C(\O)c3ccc(Cl)cc3)C(=O)C(=O)N2CCCn2ccnc2)cc1OC (configuration not stated)	none
O=C(Cn1cc(C(=O)c2ccco2)c2ccccc21)NCc1ccco1	none
CCC(C)Sc1sc(C(=O)O)c(-c2ccc(Cl)cc2)c1C#N (configuration not stated)	none
COc1ccc(CCNc2oc(COc3ccccc3)nc2C#N)cc1OC	none
CCc1ccc2c(c1)c1nc(C)sc1n2C	none
N#CCC(=O)NNC(=S)Nc1ccccc1	none
CN1C(=O)C(O)(CC(=O)c2ccc3c(c2)CCCC3)c2ccccc21 (configuration not stated)	Dicer processing 3.3
COc1ccccc1C1CCN(c2ccc([N+](=O)[O-])c(OC)c2)CC1	Dicer processing 3.44
Cc1nn2cc(-c3cccc([N+](=O)[O-])c3)nc2s1	none
CSC(SC)=C(C#N)C(=O)c1cccc(C(F)(F)F)c1	Dicer processing 5.1
CC1(C)CC(N2CCN(C3CC(C)(C)NC(C)(C)C3)CC2)CC(C)(C)N1	none
O=C(CSc1nc2ccccc2nc1N1CCCCC1)NCC1CCCO1 (configuration not stated)	Dicer processing 3.1
CCOC(=O)Oc1ccc2c(=O)c(Oc3ccccc3Br)coc2c1	none
O=C(O)c1ccccc1C(=O)c1ccc(-c2ccccc2)cc1	none
CC(=O)/C(=C\Nc1nc(C)cc(C)n1)S(=O)(=O)c1ccc(Cl)cc1	none
CC(C)Oc1cc(O)c2c(=O)c(-c3ccc(O)cc3)coc2c1	none
Cc1nn(C(C)(C)C)c(NC(=O)c2ccc(Cl)cc2Cl)c1Br	Dicer processing 3.3
c1cnc2sc3c(N4CCOCC4)ncnc3c2c1	none
COc1cc2ccccc2cc1C(=O)OCc1nc2ccccc2s1	none
CC1(C)CC(=O)c2cnc(NCc3ccc(F)cc3)nc2C1	none
Cc1ccnc(NC(c2ccc(N(C)C)cc2)c2ccc3ccc(C)nc3c2O)c1 (configuration not stated)	none
COc1ccc(C2CC(=O)C3=C(C2)Nc2ccccc2N(C(=O)C2CC2)C3c2cccnc2)cc1OC (configuration not stated)	none
CC(C)n1cc(C(N)=S)c(=O)n(Cc2ccccc2)c1=O	none
COc1ccc(Oc2coc3cc(OC(=O)c4ccc(OC)cc4)ccc3c2=O)cc1	none
CCCc1n(CC(O)COc2ccccc2C)c2ccccc2[n+]1C (configuration not stated)	none
O=S(=O)([O-])CCC[n+]1c(/C=C/c2ccccc2)sc2ccccc21	none
CCOC(=O)c1c(SC)nc2c(Cl)cccc2c1Oc1cccc(Cl)c1	none
CCOc1ccc2nc(SCCN3CCCCC3)[nH]c2c1	none
Cc1ccc(CN2C(=O)C(O)(CC(=O)c3cccs3)c3cc(Cl)ccc32)cc1 (configuration not stated)	none
COc1ccc2nc(C)cc(Nc3ccccc3OC)c2c1	Dicer processing 3.32
Cc1nn(-c2ccccc2)nc1CNS(=O)(=O)c1cccs1	none
O=C1C2ON(c3ccccc3)C(c3ccco3)C2C(=O)N1c1ccc(F)cc1 (configuration not stated)	none
Nc1ccc(Cc2nc3ccc(C(=O)O)cc3[nH]2)cc1	none
NC(=O)c1ccc(-c2ncc3c(n2)-c2ccsc2SC3)cc1	none
O=C(Cn1nc(-c2ccc(Cl)cc2)c2ccccc2c1=O)c1ccc(F)cc1	none
O=C(CCc1ccncc1)NNC(=O)N1Cc2ccccc2Oc2ccc(Cl)cc21	Dicer processing 3.1
Cn1c(=O)c2c(nc(SCc3ccc(F)cc3)n2C)n(C)c1=O	none
O=c1c(Cc2ccccc2)c(O)c2cccc3c4ccccc4n1c23	none
CC(C)OCC(O)Cn1c(NCc2ccco2)nc2c1c(=O)[nH]c(=O)n2C (configuration not stated)	Dicer processing 3.9
COc1c(Cl)cc(Cl)c(OC)c1C(=O)NC(=O)Nc1c(C)cccc1Cl	none
Cc1ccc(-c2nc3cc(NC(=O)c4ccc([N+](=O)[O-])o4)ccc3o2)cc1	none
COc1ccc(C(=O)c2oc3ccc(OC)cc3c2N)cc1	Dicer processing 4.24
Cc1csc2sc(C(=O)CC(=O)C(F)(F)F)c(C)c12	none
CCC/C(O)=C(/C=N/c1ccc(C(=O)OC)o1)C(=O)OCC	none
CCOC(=O)c1c(S(=O)(=O)N2CCSC2C(=O)OC)c(-c2ccccc2)n(-c2ccccc2)c1C (configuration not stated)	none
CCOC(=O)Cc1csc(NC(=O)Nc2ccc(C(C)(C)C)cc2)n1	none
S=c1[nH]nc(Nc2ccccc2Cl)s1	none
O=C1CC(c2ccccc2)Oc2ccccc21 (configuration not stated)	none
N#Cc1nc(COc2cccc(Cl)c2)oc1NCc1cccnc1	Dicer processing 3.8
CCc1cccc(CC)c1N(C)C(=O)c1cnccc1C(F)(F)F	none
NC(=S)N/N=C/c1c(Sc2ccc(Cl)cc2)nc2sccn12	none
COC(=O)C1=C(NC(=O)c2cccc(Br)c2)CCS1	none
COc1ccc(CN2CCN(Cc3c[nH]c4ccccc34)CC2)c(OC)c1	none
O=S(=O)(Nc1ccccc1N1CCOCC1)c1ccc2c(c1)OCC2	none
C=CCn1c(CSc2nc(-c3ccccc3)cn2-c2ccc(OC)cc2OC)n[nH]c1=S	Dicer processing 3.4
CCc1nnc2sc(-c3ccc(C)c(NC(=O)C(C)(C)C)c3)nn12	none
COc1ccc(OC)c(S(=O)(=O)Nc2cc(Cl)c3oc(=O)sc3c2)c1	none
O=C(CC1(O)C(=O)N(CCc2ccccc2)c2ccc(Br)cc21)c1ccco1 (configuration not stated)	none
S=C(N/N=C/C=C/c1ccccc1)NC1CC2C=CC1C2 (configuration not stated)	none
O=c1c2cnn(-c3ccccc3)c2ncn1/N=C/c1ccc(OCc2ccccc2)cc1	none
Cc1nn2c(c1-c1ccccc1)N=C(c1ccccc1)CC2c1ccco1 (configuration not stated)	none
CCCN1C(=O)C2(/C(=C(/O)c3ccc(C)cc3)C(=O)C(=O)N2CCCN(C)C)c2ccccc21 (configuration not stated)	none
COC(=O)C1=NNC2C(=O)N(c3ccc(F)cc3)C(=O)C12 (configuration not stated)	none

From PubChem BioAssay
